Bioassay records deposited in PubChem by National Center for Advancing Translational Sciences (NCATS).
HT1080-NT tox – qHTS for induction of synthetic lethality in tumor cells producing 2HG: qHTS for the HT-1080-NT fibrosarcoma cell line; HT-1080-NT fibrosarcoma viability, CellTiter-Glo ATP luminescence, 48 h; Potency, µM (highest dose often 46.1 µM), inactives show at the top dose activity, negative = less viability, most hits filed as cytotoxic; 360,000 compounds, 1.6% hits;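 further: NT is the 2HG producing partner of a matched IDH1 knockdown line; 0% = DMSO-treated cells and -100% = media-only wells without cells; nearly all actives have a fitted effect of over 55% in size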
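Read-out is CellTiter-Glo luminescence after 10 minutes at room temperature, following 48 hours' compound treatment of HT-1080-NT cells (750 cells/well, RPMI, 5% FBS, 37 degrees C).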
KB-3-1 cytotox – qHTS assay for MDR1-selective chemotherapeutics: Primary screen using the parental adenocarcinoma cell KB-3-1. KB-3-1 viability, CellTiter-Glo ATP luminescence, 72 h. Potency, µM (top dose mostly 46.1 µM), actives largely listed as cytotoxic. 400,000 compounds, 1.4% hits. AID 1347075, 2019; further: on the % scale 0 is the no-effect control and ±100 the full control effect; nearly all actives have a fitted effect of over 60% in size
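Cells are dispensed, compounds pinned in, plates held at 37 °C for 72 h, then CellTiter-Glo is added and luminescence read after 10 minutes. Cell line: parental KB-3-1 in phenol-red-free DMEM, 10% FBS.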
MCF10A rereplic – A quantitative high throughput screen for small molecules that induce DNA re-replication in MCF 10a normal breast cells. AID 624296, 2012. 350,000 compounds, 2.9% hits. Potency, µM (top dose mostly 46.1 µM), for inactives: at the highest dose activity, positive = re-replication, hits mostly activators. MCF 10A DNA re-replication, Hoechst nuclear intensity, 48 h; further: % of control where 0% means no effect; nearly all actives have a fitted effect of over 50% in size
SW480 rerep – A quantitative high throughput screen for small molecules that induce DNA re-replication in SW480 colon adenocarcinoma cells. SW480 DNA re-replication, Hoechst DNA content imaging, 48 h. Potency, µM (series often up to 46.1 µM), for inactives: top-dose re-replication activation, most hits filed as activators. 340,000 compounds, 1.8% hits. AID 624297, 2012; further: % of control where 0% means no effect; nearly all actives have a fitted effect of over 55% in size
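Cells (250 per well) received 23 nL compound or DMSO by pin tool and were kept 48 hr at 37 C, 5% CO2. Nuclei were then stained with Hoechst for 40 min and scanned for DNA content.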
HT1080 IDH1KD tx – qHTS for induction of synthetic lethality in tumor cells producing 2HG: qHTS for the HT-1080-IDH1KD cell line. HT-1080 IDH1 knockdown viability, ATP luminescence, 48 h. Potency, µM (series often up to 46.1 µM), inactives show top-dose activity, negative = toxicity, actives largely listed as cytotoxic. 360,000 compounds, 2% hits. AID 686971, 2013;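 further: 0% = DMSO wells and -100% = cell-free medium wells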
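Viability of IDH1-knockdown HT-1080 fibrosarcoma cells was assessed by CellTiter-Glo after 48 h at 37 °C with titrated compound; concentration-effect curves were classified by fit quality and response size.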
KB-V1 MDR tox – qHTS assay for MDR1-selective chemotherapeutics: Primary screen using the drug-selected MDR subline cells KB-V1. 400,000 compounds, 3.4% hits. Potency, µM (highest dose often 46.1 µM), actives largely listed as cytotoxic. AID 1347076, 2019. KB-V1 MDR cells viability, CellTiter-Glo, 72 h; further: on the % scale 0 is the no-effect control and ±100 the full control effect; nearly all actives have a fitted effect of over 60% in size
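KB-V1, DMEM (no phenol red) + 10% FBS; cpd pin-transferred, titration series; 72 h, 37 degrees C; CellTiter-Glo, luminescence. Data normalized, curve-fit.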
* = called active by the depositor; i = inactive; ? = inconclusive; . = not tested or not shown; [ ] = another dose, or the depositor's remark. Most compounds without a hit are left out; they make up all but 8% or so of the library. The call rests on the fitted dose curve; in most records, active means well fitted curve in the direction sought with a large enough effect; inconclusive means small, poorly fitted or top-dose-only effect, or another doubt; inactive means no such curve, though single readings can be large; an effect the other way counts as inactive or inconclusive. Potency means the concentration at half of the fitted maximal effect.

SMILES	HT1080-NT tox	KB-3-1 cytotox	MCF10A rereplic	SW480 rerep	HT1080 IDH1KD tx	KB-V1 MDR tox
O=C(NCc1ccc(F)cc1)c1noc2c1CCCC2	-15.9%	i	-16.0%	?	-16.6%	i
Cn1c(=O)c2c(nc(Br)n2Cc2ccccc2Cl)n(C)c1=O	8.4%	i	-0.1%	0.7%	6.1%	i
NC(N)=N/N=C/c1ccc(Br)cc1	?	?	18.4µM*	?	?	?
O=c1c2c(nc3c(-c4ccccc4)c[nH]n13)CCC2	11.2µM*	?	-2.8%	-3.5%	?	?
COc1cc(/C=N/NC(N)=S)ccc1OCC(=O)Nc1ccc(C)c(C)c1	-18.3%	i	14.6µM*	?	-16.1%	i
Cc1ccc2[nH]c3c(c2c1)CN(C(=O)CN1CCN(c2cccc(C)c2C)CC1)CC3	?	?	?	?	18.4µM*	20.6µM*
COc1cc(Cl)c(C)cc1NC(=O)c1nn(-c2ccc(C)cc2)c(=O)n(C)c1=O	.	i	.	.	.	i
CCCc1cc(=O)[nH]c(Nc2cc(C)ccc2OC)n1	.	i	.	.	.	i
COc1ccc(Br)cc1CNC(=O)Cn1nc(C)n2c(cc3cc(F)ccc32)c1=O	.	i	.	.	.	i
COc1ccc(C(C)=O)cc1CN1CCCCC1	4.6%	i	14.6µM*	0.1%	3.0%	i
COc1ccc(Nc2ccc(S(=O)(=O)N3CCCCC3)cc2[N+](=O)[O-])cc1OC	-4.1%	?	8.8%	-1.6%	-4.0%	i
Cc1ccc(CSc2nc(=O)c3c(C)cc(C)nc3n2C2CC2)cc1	.	i	.	.	.	i
CCc1ccc2nc(SCC(=O)Nc3ccccc3N3CCOCC3)c(C#N)cc2c1	14.4%	5.17µM*	3.66µM*	3.66µM*	4.4%	5.8µM*
CS(=O)(=O)c1ccc(Nc2nc(C(N)Cc3ccc(C(F)(F)F)cc3)cs2)cc1 (stereo not given)	18.4µM*	?	.	.	?	?
Cn1c(=O)c(=O)n(C)c2cc(S(=O)(=O)N3CCC(Cc4ccccc4)CC3)ccc21	0.0%	i	7.9%	-2.8%	-0.2%	i
OC[C@@H]1CN(Cc2ccc(-c3ccccc3)cc2)C[C@H](n2cnc3c(NCc4ccc(F)cc4)ncnc32)O1	18.4µM*	?	.	.	?	?
CN1CCN(c2nc(NCc3ccco3)nc(N)c2[N+](=O)[O-])CC1	7.8%	i	?	13µM*	9.9%	i
CCCOc1ccc(C(=O)NNC(=S)NC(C)=O)cc1	7.08µM*	16.4µM*	?	?	7.08µM*	i
Cc1nc2sc(C#N)c(N)c2c2c1CCCC2	17.4%	i	-9.7%	-4.3%[9.22 µM]	8.7%	i
CCN(CC)c1ccc(C=C2C(=O)OC(c3ccccc3)OC2=O)cc1 (stereo not given)	4.2%	i	1.9%	5.2%	-3.2%	i
COc1cc(NC(=O)C2=CC(c3ccc(F)cc3)=NS(=O)(=O)N2C)cc(OC)c1OC	.	i	.	.	.	i
C=CCSc1nnc(-c2sc(-c3ccccc3)nc2C)n1C	14.5%	i	6.2%	-8.1%	4.3%	i
Cc1ccc(-n2nc(C(=O)c3ccccc3)n3c(=O)c(Cc4ccccc4)nnc23)cc1	-3.1%	i	-4.0%	4.6%	-3.1%	16.4µM*
Cc1ccc(-n2nc(C(=O)Nc3ccc(C)c(F)c3)c3c4ccccc4n(C)c3c2=O)cc1	.	i	.	.	.	i
O=C(CCNS(=O)(=O)c1ccc(Cl)cc1)N1CCN(c2ncccn2)CC1	4.3%	?	6.5%	-3.3%	-0.3%	?
SMILES	HT1080-NT tox	KB-3-1 cytotox	MCF10A rereplic	SW480 rerep	HT1080 IDH1KD tx	KB-V1 MDR tox
COc1ccc(NC(=O)c2ccc(COc3ccccc3Br)o2)cc1OC	-15.7%	?	11.6µM*	4.6%	-32.5%	i
CC(C)(C)C(=O)NC(=S)NNC(=O)c1ccc(Cl)cc1Cl	9.2µM*	?	12.9%	?	18.4µM*	?
Cn1c(=O)[nH]c(=O)c2c1nc(CN1CCN(c3cccc(Cl)c3)CC1)n2CCc1ccccc1	?	i	-1.6%	15.0%	?	?
CCC(c1nnnn1-c1ccc2c(c1)OCCO2)N1CCN(c2ccccc2)CC1 (stereo not given)	0.7%	?	.	.	-8.1%	i
Cc1ccc(Cl)cc1NC(=O)c1ccc(NC(=O)N2CCSc3ncccc32)cc1	.	i	.	.	.	i
CC(=O)n1cc(N(C(=O)CCl)c2ccc(Cl)cc2)c2ccccc21	2.31µM*	?	?	2.59µM*	6.51µM*	?
Cc1cccc(NC(=O)c2sc3nc(-c4ccccc4)cn3c2C)n1	-5.3%	i	-2.1%	-3.2%	-17.5%	20.6µM*
CC(Oc1ccccc1Cl)C(=O)N1CCCN(C)CC1 (stereo not given)	-6.5%	i	?	-0.9%	-15.3%	i
COc1ccc(-n2ncc3c(NCCCOC(C)C)ncnc32)cc1	.	i	.	.	.	i
O=C(NC(=S)NNC(=O)c1cccs1)c1ccccc1	?	?	10.6%	-0.6%	?	i
COc1ccc(-c2cc(-c3ccccc3)nc(N3CCCC3)n2)cc1OC	3.8%	i	?	27.3%	-25.7%	8.2µM*
COc1ccc(/C=N/NC(=O)CCCOc2ccc(Cl)cc2Cl)cc1[N+](=O)[O-]	-0.4%	?	1.5%	-7.1%	11.8%	20.6µM*
COc1cccc(-n2cc(C(=O)Oc3cccc(C(F)(F)F)c3)c3ccccc3c2=O)c1	.	i	.	.	.	i
Cc1ccc(C2CC(C(F)(F)F)n3nc(C(=O)NCc4c(C)nn(C)c4C)c(Cl)c3N2)cc1 (stereo not given)	?	20.6µM*	1.7%	-0.8%	?	5.8µM*
Cc1ccc(-c2nn(-c3ccc(F)cc3F)c3c2cnc2ccc(F)cc23)cc1	.	i	.	.	.	i
O=C(c1ccco1)c1nnn(Cc2ccccc2)c1-c1ccccc1	-19.1%	i	?	18.9%	?	23.1µM*
CN(C)CCCN(C(=O)CCc1ccccc1)c1nc2ccc(Cl)cc2s1	23.1µM*	?	?	7.8%	16.4µM*	23.1µM*
CCCC(=O)Nc1ccc(C(=O)Nc2cccc(OC)c2)cc1	8.0%	i	1.4%	1.3%	0.2%	i
CCc1ccc(-c2cc(C)no2)cc1S(=O)(=O)Nc1ccc(Cl)cn1	-9.1%	i	-1.1%	-22.1%	-8.1%	i
